Inconclusive results are not listed. Unmarked numbers belong to inactive results. Calls of active or inactive are those of the source. The call rests on the fitted dose curve.
Assay: A qHTS for Small Molecule Inhibitors of Shiga Toxin (Confirmatory); further: nearly all actives have a fitted effect of over 75% in size; on activity, positive = inhibition of toxin: 0% is about no effect
Details: Cell-based Shiga toxin protection reporter assay; series mostly up to 38.3 µM; activity, positive = inhibition of toxin: at the top concentration
Potency means the concentration at half of the fitted maximal effect.

Row | Structure (SMILES) | Potency | activity, positive = inhibition of toxin [%]
1 | COC(=O)c1ccc(-c2ncc(-c3cccc4ccccc34)o2)cc1 | 7.11 µM (active) | 
2 | COc1cccc(OC)c1OCCCOc1ccc(C)cc1Br |  | 28.7
3 | O=c1cc(-c2cccc(F)c2)[nH]c2ccc(Cl)cc12 |  | -10.8
4 | COc1ccc(-c2cc(-c3ccccc3O)[nH]n2)cc1OC | 2.25 µM (active) | 
5 | CCN(CCn1cccn1)Cc1nc(-c2ccccc2)no1 |  | 7.23
6 | CCNc1c(NC(=O)c2cccs2)c(=O)oc2ccccc12 |  | 24.2
7 | CCCCC1(C)Nc2ccccc2-c2nc3ccccc3n21 (centres undefined) | 12.6 µM (active) | 
8 | Cc1nonc1OCCCNc1ccc([N+](=O)[O-])cc1Cl | 12.6 µM (active) | 
9 | CC(=O)c1ccccc1Oc1ncnc(N)c1[N+](=O)[O-] |  | -5.59
10 | CSCc1cc(N2CCOCC2)nc(SCc2ccc(Cl)cc2Cl)n1 |  | -1.1
11 | CCn1c(SCC(=O)NCc2ccco2)nc2c1c(=O)n(C)c(=O)n2C |  | 73.1
12 | NNC(=O)c1ccc(NS(=O)(=O)c2ccc(Br)cc2)cc1 |  | 3.16
13 | COc1ccc(C/C(O)=C(\C#N)c2nc3ccccc3s2)cc1 |  | 6.3
14 | CSc1nc2ccc(N3C(=O)C4CCCCC4C3=O)cc2s1 (centres undefined) |  | 29.6
15 | Cc1nc(N2CCN(C(=O)c3ccco3)CC2)nc2c1C(=O)CCC2 | 6.34 µM (active) | 
16 | COc1ccc(NC(=O)c2cccnc2Nc2ccc(OC)cc2)cc1 |  | 49.4
17 | COc1cc2c(c(OC)c1OC)-c1c(cc(OC)c(OC)c1OC)C[C@](C)(O)[C@@H](C)C2 |  | 34.8
18 | CCOC(=O)Cc1csc(NC(=O)CSc2ncnc3c2cnn3-c2ccc(OC)cc2)n1 | 5.04 µM (active) | 
19 | CC1CCc2sc(C(=O)NN)cc2C1 (centres undefined) |  | 3.83

From PubChem BioAssay AID2320 (National Center for Advancing Translational Sciences (NCATS), 2010)
